About 6,500 targets were measured; listed, in parts, are those with a hit and a random draw of the rest. About 2% of all pairs of compound and target were hits.
What follows are targets tested with COC(=O)C#Cc1ccccc1 [methyl 3-phenylpropiolate] (assay: log2 ratio of iodoacetamide-alkyne labeling of the cysteine site, DMSO over compound (competition); higher = stronger covalent engagement of the cysteine by the compound, active = 1 or more). Settings: 500 µM; treatment time 1 h; system: HEK293T cell lysate.
Summary of the method: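 Reporter intensities give each cysteine's log2 competition ratio as the mean of control channels over the mean of compound channels. The samples were HEK293T lysate (2 mg/mL) given vehicle or electrophile (500 µM, 1 h, ambient temperature), then iodoacetamide alkyne (1 h), followed by click coupling to sCIP-TMT reagents, pooling, trypsin digestion overnight at 37 °C, streptavidin enrichment, acid elution, Orbitrap Eclipse LC-MS/MS with FAIMS and FragPipe quantification. Duplicate channels and three replicates were run, and cysteines quantified in only one replicate were discarded.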

UniProt Q9UJC3, sequence (Q9UJC3 whole entry): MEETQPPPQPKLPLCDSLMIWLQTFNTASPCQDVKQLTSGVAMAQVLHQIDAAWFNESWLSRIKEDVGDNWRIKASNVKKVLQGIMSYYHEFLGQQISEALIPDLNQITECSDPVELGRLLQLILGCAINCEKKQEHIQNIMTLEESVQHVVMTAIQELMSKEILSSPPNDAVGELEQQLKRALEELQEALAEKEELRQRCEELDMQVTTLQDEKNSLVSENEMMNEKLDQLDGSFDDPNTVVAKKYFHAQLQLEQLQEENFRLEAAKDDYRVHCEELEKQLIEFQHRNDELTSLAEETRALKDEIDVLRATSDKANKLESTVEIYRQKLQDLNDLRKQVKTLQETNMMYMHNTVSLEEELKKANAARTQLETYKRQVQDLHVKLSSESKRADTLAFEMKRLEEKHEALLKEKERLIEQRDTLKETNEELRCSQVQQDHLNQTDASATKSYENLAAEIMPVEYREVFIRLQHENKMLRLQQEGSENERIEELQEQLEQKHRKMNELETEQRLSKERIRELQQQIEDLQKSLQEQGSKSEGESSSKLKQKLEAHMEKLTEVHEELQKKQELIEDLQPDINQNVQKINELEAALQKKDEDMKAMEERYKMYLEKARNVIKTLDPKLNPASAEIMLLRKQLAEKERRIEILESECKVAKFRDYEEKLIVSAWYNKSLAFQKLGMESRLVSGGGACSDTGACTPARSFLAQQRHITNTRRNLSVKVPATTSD
UniProt Q9NXV2, sequence (Q9NXV2 whole entry, looked up): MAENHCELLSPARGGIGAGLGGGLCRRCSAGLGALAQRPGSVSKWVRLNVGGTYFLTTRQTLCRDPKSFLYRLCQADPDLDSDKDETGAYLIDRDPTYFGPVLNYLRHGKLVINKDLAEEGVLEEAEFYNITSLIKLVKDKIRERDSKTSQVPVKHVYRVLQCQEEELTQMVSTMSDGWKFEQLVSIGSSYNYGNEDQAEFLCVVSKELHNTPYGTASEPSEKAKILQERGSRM
UniProt Q9BVQ7, sequence (Q9BVQ7 whole entry, looked up): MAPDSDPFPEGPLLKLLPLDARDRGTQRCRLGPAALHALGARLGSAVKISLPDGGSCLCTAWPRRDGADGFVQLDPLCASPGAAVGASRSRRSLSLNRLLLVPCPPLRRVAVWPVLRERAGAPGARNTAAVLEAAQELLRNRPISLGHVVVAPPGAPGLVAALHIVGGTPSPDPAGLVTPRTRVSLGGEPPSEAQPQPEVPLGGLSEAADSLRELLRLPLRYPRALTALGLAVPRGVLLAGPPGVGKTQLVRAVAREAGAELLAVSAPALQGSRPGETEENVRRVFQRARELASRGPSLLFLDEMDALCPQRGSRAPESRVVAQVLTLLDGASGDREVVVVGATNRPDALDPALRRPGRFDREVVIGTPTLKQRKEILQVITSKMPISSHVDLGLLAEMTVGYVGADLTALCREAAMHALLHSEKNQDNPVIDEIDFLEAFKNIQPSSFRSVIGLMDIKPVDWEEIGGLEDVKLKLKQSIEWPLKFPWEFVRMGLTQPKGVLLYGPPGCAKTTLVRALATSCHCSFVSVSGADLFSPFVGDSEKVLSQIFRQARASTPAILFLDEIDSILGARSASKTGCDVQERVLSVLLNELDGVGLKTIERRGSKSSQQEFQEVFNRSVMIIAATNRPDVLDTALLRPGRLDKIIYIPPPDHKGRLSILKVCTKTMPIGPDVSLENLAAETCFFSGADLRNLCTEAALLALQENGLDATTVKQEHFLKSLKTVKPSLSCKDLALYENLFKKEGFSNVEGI
UniProt Q9UKF6, sequence (Q9UKF6 whole entry, looked up): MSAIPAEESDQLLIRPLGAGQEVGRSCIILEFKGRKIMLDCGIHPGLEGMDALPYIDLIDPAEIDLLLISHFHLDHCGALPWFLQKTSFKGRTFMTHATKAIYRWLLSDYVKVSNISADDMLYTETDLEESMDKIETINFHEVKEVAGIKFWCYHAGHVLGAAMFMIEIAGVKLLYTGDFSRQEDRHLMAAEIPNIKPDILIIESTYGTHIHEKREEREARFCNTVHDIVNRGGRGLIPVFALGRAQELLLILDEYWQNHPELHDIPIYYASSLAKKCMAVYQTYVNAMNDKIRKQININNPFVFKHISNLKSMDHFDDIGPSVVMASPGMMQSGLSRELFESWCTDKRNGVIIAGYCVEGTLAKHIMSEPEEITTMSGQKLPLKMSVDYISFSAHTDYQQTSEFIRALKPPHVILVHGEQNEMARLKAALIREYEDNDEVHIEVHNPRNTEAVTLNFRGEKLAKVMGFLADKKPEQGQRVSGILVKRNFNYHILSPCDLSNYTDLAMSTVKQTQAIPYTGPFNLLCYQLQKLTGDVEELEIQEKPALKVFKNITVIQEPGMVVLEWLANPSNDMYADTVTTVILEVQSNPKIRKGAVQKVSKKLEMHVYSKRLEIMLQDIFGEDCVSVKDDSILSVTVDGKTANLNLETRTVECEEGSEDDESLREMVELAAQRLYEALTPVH
UniProt Q9NQX3, sequence (Q9NQX3 whole entry, looked up): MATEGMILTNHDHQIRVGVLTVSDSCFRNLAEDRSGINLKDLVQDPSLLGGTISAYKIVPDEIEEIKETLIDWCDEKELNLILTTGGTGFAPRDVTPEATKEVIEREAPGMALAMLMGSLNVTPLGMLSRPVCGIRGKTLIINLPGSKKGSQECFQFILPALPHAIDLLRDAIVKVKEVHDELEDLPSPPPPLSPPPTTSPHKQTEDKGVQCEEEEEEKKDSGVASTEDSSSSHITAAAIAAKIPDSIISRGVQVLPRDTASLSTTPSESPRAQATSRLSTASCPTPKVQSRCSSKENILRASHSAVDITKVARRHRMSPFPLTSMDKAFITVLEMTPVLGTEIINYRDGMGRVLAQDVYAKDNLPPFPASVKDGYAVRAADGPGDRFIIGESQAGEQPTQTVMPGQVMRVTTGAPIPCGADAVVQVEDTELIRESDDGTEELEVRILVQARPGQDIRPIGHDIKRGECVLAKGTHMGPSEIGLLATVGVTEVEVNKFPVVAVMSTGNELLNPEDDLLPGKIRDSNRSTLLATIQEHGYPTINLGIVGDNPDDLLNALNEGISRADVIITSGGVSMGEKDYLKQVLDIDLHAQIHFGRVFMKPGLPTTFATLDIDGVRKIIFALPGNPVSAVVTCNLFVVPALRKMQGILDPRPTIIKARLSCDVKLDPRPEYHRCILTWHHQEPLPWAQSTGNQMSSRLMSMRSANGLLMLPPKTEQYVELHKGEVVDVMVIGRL
UniProt Q9NTI5, sequence (Q9NTI5 whole entry): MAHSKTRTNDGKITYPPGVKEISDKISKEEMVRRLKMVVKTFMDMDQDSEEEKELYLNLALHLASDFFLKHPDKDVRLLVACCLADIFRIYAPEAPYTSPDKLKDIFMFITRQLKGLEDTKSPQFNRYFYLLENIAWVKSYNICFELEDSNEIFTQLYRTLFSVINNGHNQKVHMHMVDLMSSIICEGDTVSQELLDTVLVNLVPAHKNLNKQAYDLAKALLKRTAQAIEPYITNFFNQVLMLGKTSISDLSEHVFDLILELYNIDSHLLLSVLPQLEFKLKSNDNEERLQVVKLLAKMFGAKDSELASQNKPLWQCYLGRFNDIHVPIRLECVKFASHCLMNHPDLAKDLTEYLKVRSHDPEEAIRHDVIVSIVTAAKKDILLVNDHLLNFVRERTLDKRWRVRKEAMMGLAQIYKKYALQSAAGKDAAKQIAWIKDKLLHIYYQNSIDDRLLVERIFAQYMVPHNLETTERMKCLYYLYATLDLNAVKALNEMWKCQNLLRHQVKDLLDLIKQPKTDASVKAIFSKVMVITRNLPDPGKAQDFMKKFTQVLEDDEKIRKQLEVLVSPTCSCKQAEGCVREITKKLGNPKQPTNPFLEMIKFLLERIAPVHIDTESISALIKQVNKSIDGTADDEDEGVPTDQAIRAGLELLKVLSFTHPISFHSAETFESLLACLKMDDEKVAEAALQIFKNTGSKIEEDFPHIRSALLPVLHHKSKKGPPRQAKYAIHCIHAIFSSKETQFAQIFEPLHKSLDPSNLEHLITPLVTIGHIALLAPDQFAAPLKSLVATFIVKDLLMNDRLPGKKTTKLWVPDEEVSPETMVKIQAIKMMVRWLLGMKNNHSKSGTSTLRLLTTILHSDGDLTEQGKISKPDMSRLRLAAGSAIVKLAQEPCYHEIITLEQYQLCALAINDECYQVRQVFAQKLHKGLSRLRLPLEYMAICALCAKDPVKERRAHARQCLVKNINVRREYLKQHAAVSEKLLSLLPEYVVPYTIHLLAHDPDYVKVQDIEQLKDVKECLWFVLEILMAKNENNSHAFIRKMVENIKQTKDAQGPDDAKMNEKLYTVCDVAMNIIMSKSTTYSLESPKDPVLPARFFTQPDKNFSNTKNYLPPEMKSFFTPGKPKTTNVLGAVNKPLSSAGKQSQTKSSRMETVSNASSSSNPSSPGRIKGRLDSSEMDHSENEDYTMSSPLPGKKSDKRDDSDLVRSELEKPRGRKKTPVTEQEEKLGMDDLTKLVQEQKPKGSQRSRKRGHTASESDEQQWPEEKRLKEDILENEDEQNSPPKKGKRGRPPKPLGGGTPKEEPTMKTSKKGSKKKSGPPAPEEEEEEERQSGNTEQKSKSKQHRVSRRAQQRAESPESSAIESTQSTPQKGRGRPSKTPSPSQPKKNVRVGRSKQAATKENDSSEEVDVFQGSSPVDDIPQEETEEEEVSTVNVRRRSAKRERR
UniProt Q9UHW5, sequence (Q9UHW5 whole entry, looked up): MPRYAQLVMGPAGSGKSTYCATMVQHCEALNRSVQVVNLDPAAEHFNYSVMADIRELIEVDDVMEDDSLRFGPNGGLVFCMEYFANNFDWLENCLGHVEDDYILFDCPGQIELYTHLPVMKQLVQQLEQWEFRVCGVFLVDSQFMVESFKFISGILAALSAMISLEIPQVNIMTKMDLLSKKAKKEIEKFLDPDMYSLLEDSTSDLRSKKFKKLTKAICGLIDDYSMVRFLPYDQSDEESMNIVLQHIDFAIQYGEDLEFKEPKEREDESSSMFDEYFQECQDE
UniProt Q9Y3C1, sequence (Q9Y3C1 whole entry): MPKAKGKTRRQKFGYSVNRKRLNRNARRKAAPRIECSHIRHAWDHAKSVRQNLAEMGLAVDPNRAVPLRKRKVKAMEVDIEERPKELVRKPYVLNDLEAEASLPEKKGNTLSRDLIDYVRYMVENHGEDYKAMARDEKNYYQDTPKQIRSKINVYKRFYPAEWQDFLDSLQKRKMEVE

Target	log2 ratio of iodoacetamide-alkyne labeling
MBD1 C57 (UniProt Q9UIS9)	0.0108 (inactive)
NOP16 C36 (UniProt Q9Y3C1)	1.12 (active)
NOL6 C1034 (UniProt Q9H6R4)	1.81 (active)
UniProt Q9BVS4_C449	1.18 (active)
MYO6 C1236 (UniProt Q9UM54)	0.0604 (inactive)
UniProt Q9BYG3_C237	0.515 (inactive)
HOOK1 C432 (UniProt Q9UJC3)	0.385 (inactive)
UBE2O C400 (UniProt Q9C0C9)	-0.416 (inactive)
UniProt Q9UBD5_C159	1.13 (active)
UniProt Q9H1B7_C385	0.164 (inactive)
DDX19A C224 (UniProt Q9NUU7)	0.0835 (inactive)
RRBP1 C892 (UniProt Q9P2E9)	0.291 (inactive)
WIPI2 C393 (UniProt Q9Y4P8)	1.22 (active)
UBE2O C406 (UniProt Q9C0C9)	1.46 (active)
PRR12 C322 (UniProt Q9ULL5)	0.259 (inactive)
UniProt Q9HBK9_C32	1.1 (active)
DCTN4 C41 (UniProt Q9UJW0)	0.309 (inactive)
GPHN C26 (UniProt Q9NQX3)	-0.0135 (inactive)
BICC1 C621 (UniProt Q9H694)	0.525 (inactive)
CCDC88C C1520 (UniProt Q9P219)	1.15 (active)

Target	log2 ratio of iodoacetamide-alkyne labeling
MRPS18C C90 (UniProt Q9Y3D5)	0.167 (inactive)
DLGAP4 C726 (UniProt Q9Y2H0)	0.74 (inactive)
GPN3 C219 (UniProt Q9UHW5)	0.0998 (inactive)
PPAN C432 (UniProt Q9NQ55)	0.73 (inactive)
CPSF3 C655 (UniProt Q9UKF6)	0.293 (inactive)
EXOC6B C68 (UniProt Q9Y2D4)	-0.0384 (inactive)
FAM169A C138 (UniProt Q9Y6X4)	0.201 (inactive)
KCTD5 C6 (UniProt Q9NXV2)	0.701 (inactive)
SPATA5L1 C78 (UniProt Q9BVQ7)	0.204 (inactive)
UTP6 C175 (UniProt Q9NYH9)	1.62 (active)
TBCD C234 (UniProt Q9BTW9)	0.281 (inactive)
TBCD C1175 (UniProt Q9BTW9)	0.204 (inactive)
UniProt Q9NUQ3_C127	0.926 (inactive)
PDS5B C1069 (UniProt Q9NTI5)	0.199 (inactive)
ASPSCR1 C225 (UniProt Q9BZE9)	1.02 (active)
LANCL2 C49 (UniProt Q9NS86)	-0.064 (inactive)
UniProt Q9C0E8_C149	0.125 (inactive)
DERA C118 (UniProt Q9Y315)	0.275 (inactive)
RNF126 C15 (UniProt Q9BV68)	0.119 (inactive)

Reference: the supplement of paper PMC11006884
